Data taken from ChEMBL document CHEMBL4513216, “Probing the Open Global Health Chemical Diversity Library for Multistage-Active Starting Points for Next-Generation Antimalarials” (ACS Infect Dis, 2020).
Among all 65,000 compounds or so, about 2,100 (3.2%) showed an effect of 50% or more. The median lay at about -52%. This excerpt belongs to a sample that is enriched for strong results.

tested on: Plasmodium falciparum; assay: Screen against P. falciparum Asexual Blood Stage (ABS), at 5uM; type: functional, Dd2; settings: tested at 5 uM

Row | Compound | INHIBITION
1 | COCC(=O)N1CCC2(COCc3cnc(N4CCOCC4)nc32)C1 (centres undefined) | -38%
2 | C[C@@H]1CN(c2nc(N)nc3c2CCC3)CC[C@@]1(O)C1CCC1 | 68.5%
3 | Cc1ccsc1C(=O)NCc1ccnc(C2CCCOC2)n1 (centres undefined) | -57.8%
4 | Cc1nn(C)c(N(C)C)c1CNCc1ccc2c(c1)OCO2 | 35.3%
5 | Cc1cccnc1CNC[C@H]1Cn2cc(-c3ccccc3)nc2CO1 | 30.8%
6 | Cc1cccc(C)c1OC1CCN(Cc2ccn(C)c(=O)c2)CC1 | -30.1%
7 | c1ncc(-c2ccc(C3CNCCO3)nc2)cn1 (centres undefined) | -94.8%
8 | c1cc(CN2C[C@@H]3OCCN(CC4CC4)[C@@H]3C2)n[nH]1 | 7.58%
9 | O[C@H]1[C@H](n2cc(CN3CCCC3)nn2)c2ccccc2C12CCNCC2 | 63.2%
10 | Cc1cccc(C(=O)N2CC[C@@H]3[C@H]2CCC(=O)N3c2ccccc2)n1 | -87%
11 | COc1ncc(NCc2ccc(Cl)c(Cl)c2)cc1C(N)=O | -14%
12 | CN(C)CCN1CCOCC2(CCCN(C(=O)c3ccccn3)C2)C1 (centres undefined) | -26.3%
13 | CCN(CC1CCOC1)S(=O)(=O)Cc1ccccc1Cl (centres undefined) | -53.1%
14 | Cc1cc(=O)[nH]c(=O)n1Cc1ncc(-c2ccccc2C(=O)O)s1 | -46.1%
15 | CCNC(=O)[C@@H]1C[C@H](N)CN1Cc1ccc(-c2ccccc2C#N)o1 | -5.25%
16 | O=C1CC(c2ccc(F)cc2)c2cnn(C3CCCC3)c2N1 (centres undefined) | -115%
17 | CN(C)CCNCC1(O)CCCN(Cc2cccc(F)c2F)C1=O (centres undefined) | -65.2%
18 | O=C1Nc2ccccc2C1C1CCN(C(=O)C2CC2)CC1 (centres undefined) | -87.8%
19 | CN(C)C(=O)N1CC2(CCNCC2)c2cc(F)ccc21 | -81.2%
20 | NC(=O)[C@@H]1CCCN1C(=O)c1cn(C/C=C/c2ccccc2)nn1 | -88.2%
21 | CC(C)Nc1nc(N2CCCC2)nc2c1CCN(S(C)(=O)=O)CC2 | 51.5%
22 | Cc1cc(C)n(CC2CCCN2C(=O)c2cn[nH]c2C)n1 (centres undefined) | -90%
23 | COCCNC(=O)c1sccc1N(C)S(=O)(=O)c1ccc(Cl)cc1 | -88.8%
24 | COc1cc(CNCCc2cnn(C)c2)cc2c1OCCO2 | -7.17%
25 | O=C(Cn1ccc2ccccc21)NC[C@@H]1CCCN2CCCC[C@H]12 | -14.5%
26 | COCC(=O)N1CCC2(CC1)CN(c1ccccn1)CCO2 | -89.8%
27 | CCC(NC(=O)CN(C)Cc1ccc(C)o1)c1ccc(Br)cc1 (centres undefined) | 37.3%

Row | Compound | INHIBITION
28 | COc1ncccc1CNCc1c(C(C)C)nn(C)c1Cl | 51.7%
29 | COCC1CC2(CCN(Cc3ccco3)CC2)CN1C(C)C (centres undefined) | 64.6%
30 | COc1cc(OC)cc(C(=O)NCC(c2cccn2C)N2CCCC2)c1 (centres undefined) | 55.5%
31 | CN(C)CCN1CCCC12CCCN(Cc1ccoc1)C2 (centres undefined) | 68.1%
32 | CCOC[C@]12COC[C@H]1CN(Cc1cccc(OC)c1)C2 | 3.19%
33 | CCC(NC(=O)COC)c1ccccc1OCC(=O)N1CCCC1 (centres undefined) | -191%
34 | CC(C)N(C)C(=O)C1CCN(Cc2cnc3ccccn23)CC1 | -38.4%
35 | CC/C=C(\C)CN1CCC(CNC(=O)c2c[nH]c(=O)c(Cl)c2)C1 (centres undefined) | -7.22%
36 | Cc1cc(C)n(CC(C)NCCN2CCc3ccccc32)n1 (centres undefined) | 54.7%
37 | CCCc1nc2c(c(C)c(C)n2Cc2cccnc2)c(N)c1CC | 65%
38 | Cc1n[nH]c(C)c1C1COCCN1c1ncnc2sccc12 (centres undefined) | -34.7%
39 | CN(C)C(=O)N1CCC2(CCCN(CCOc3ccccc3)C2)C1 (centres undefined) | 40.1%
40 | CN1CCN(C(CNC(=O)c2ccc(Cl)cc2F)c2cccs2)CC1 (centres undefined) | 53.9%
41 | O=C1N(Cc2cccc(F)c2)CCC12CCN(c1ccccn1)CC2 | 50.6%
42 | Cc1ccc(CN2C[C@@H]3COC[C@]3(COc3ccc(C#N)cn3)C2)o1 | -45.3%
43 | c1cc(CN2C[C@H](OCC3CCOCC3)[C@H]3COC[C@H]32)co1 | -93%
44 | Cn1cc(Cl)cc1C(=O)N1CCN(Cc2cccs2)CC1 | 7.04%
45 | CC(C)(C)n1ncc(NCC(O)c2ccccc2)c(Cl)c1=O (centres undefined) | -162%
46 | O=C(c1ccccc1)N1CCN(CC(O)c2ccc(F)cc2)CC1 (centres undefined) | -120%
47 | COc1ccc2c(c1)ncn2C[C@]1(O)CCCN2CCCC[C@@H]21 | -42.3%
48 | Cc1cc(NCC2CC(=O)Nc3ccccc32)nc(C)n1 (centres undefined) | -151%
49 | Cc1cc(CN2CCCC2Cn2cncn2)no1 (centres undefined) | -174%
50 | COCC(=O)N1C[C@H]2CN(Cc3cccc(F)c3)C(=O)[C@H]2C1 | -63.1%
51 | CSC1(CNC(=O)NC(C)c2ccc(F)cc2)CCOCC1 (centres undefined) | -162%
52 | CC(CN1CCCC1=O)NC(=O)c1ccc(C(F)(F)F)[nH]c1=O (centres undefined) | -73.3%
53 | CCOC(=O)C1CCN(c2cc(C(=O)N3CCOCC3)nc(C)n2)CC1 | -5.84%
54 | CN1CCCn2c(nc(CNS(=O)(=O)C3CC3)cc2=O)C1 | -41.3%
